Data published in publication PMC5540273 (PLoS ONE, 2017).

Tests used:
Conditions in all cases: concentration: 1 μM,replicates: in singlicate; n = 1
[1] = test system: T1, RSK4(Kin.Dom.1-N-terminal)
T1 construct: gene RPS6KA6

[2] = test system: T2, RSK4(Kin.Dom.2-C-terminal)
T2 construct: gene RPS6KA6

S6K1 = test system: S6K1
SBK1 = test system: SBK1
SGK2 = test system: SGK2
SGK3 = test system: SGK3
SGK = test system: SGK
SIK2 = test system: SIK2
SIK = test system: SIK
SLK = test system: SLK
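Note: KINOMEscan kinase panel screen.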

Cc1ccn2nc(-c3ccc(F)cc3)c(-c3ccncc3)c2c1.Cl [GW457859]
%Inh [1]: 0%
%Inh [2]: 85%
%Inh (S6K1): 1%
%Inh (SBK1): 10%
%Inh (SGK2): 0%
%Inh (SGK3): 5%
%Inh (SGK): 22%
%Inh (SIK2): 0%
%Inh (SIK): 0%
%Inh (SLK): 2%

Cc1ccc(CC(=O)N2CCc3cc(-c4cn(C)c5ncnc(N)c45)ccc32)cc1 [GSK2634758]
%Inh [1]: 0%
%Inh [2]: 15%
%Inh (S6K1): 5%
%Inh (SBK1): 7%
%Inh (SGK2): 0%
%Inh (SGK3): 4%
%Inh (SGK): 0%
%Inh (SIK2): 0%
%Inh (SIK): 32%
%Inh (SLK): 59%

CC(=O)c1c(-c2ccncc2)[nH]c(-c2ccncc2)c1C [GW493036]
%Inh [1]: 0%
%Inh [2]: 4%
%Inh (S6K1): 6%
%Inh (SBK1): 10%
%Inh (SGK2): 11%
%Inh (SGK3): 9%
%Inh (SGK): 0%
%Inh (SIK2): 0%
%Inh (SIK): 0%
%Inh (SLK): 0%

O=C(Nc1ccccc1)c1cccc(Oc2ccc3nccn3n2)c1
%Inh [1]: 5%
%Inh [2]: 0%
%Inh (S6K1): 0%
%Inh (SBK1): 5%
%Inh (SGK2): 18%
%Inh (SGK3): 17%
%Inh (SGK): 0%
%Inh (SIK2): 0%
%Inh (SIK): 0%
%Inh (SLK): 9%

Cc1ccc(C(=O)Nc2ccc(Oc3ccc4nc(NC(=O)C5CC5)cn4c3)c(F)c2)c(=O)n1-c1ccccc1
%Inh [1]: 0%
%Inh [2]: 0%
%Inh (S6K1): 9%
%Inh (SBK1): 0%
%Inh (SGK2): 0%
%Inh (SGK3): 0%
%Inh (SGK): 0%
%Inh (SIK2): 19%
%Inh (SIK): 94.9%
%Inh (SLK): 79%

Cn1cc(-c2cccc3c(N)c(C(N)=O)nnc23)cn1
%Inh [1]: 22%
%Inh [2]: 3%
%Inh (S6K1): 22%
%Inh (SBK1): 19%
%Inh (SGK2): 45%
%Inh (SGK3): 64%
%Inh (SGK): 78%
%Inh (SIK2): 17%
%Inh (SIK): 24%
%Inh (SLK): 0%

Cn1ccc2ncnc(Oc3ccc(NC(=O)Nc4cccc(C(F)(F)F)c4)c(Cl)c3)c21
%Inh [1]: 0%
%Inh [2]: 41%
%Inh (S6K1): 2%
%Inh (SBK1): 0%
%Inh (SGK2): 0%
%Inh (SGK3): 0%
%Inh (SGK): 0%
%Inh (SIK2): 9%
%Inh (SIK): 10%
%Inh (SLK): 63%

O=C(Nc1n[nH]c2cc(-c3ccco3)ccc12)C1CC1 [SB-737447]
%Inh [1]: 26%
%Inh [2]: 10%
%Inh (S6K1): 4%
%Inh (SBK1): 23%
%Inh (SGK2): 30%
%Inh (SGK3): 34%
%Inh (SGK): 47%
%Inh (SIK2): 0%
%Inh (SIK): 0%
%Inh (SLK): 13%
